Source: PubChem BioAssay
Not all results are given here.
aSyn 5UTR act: Activators working through SNCA 5'UTR binding (MLPCN); alpha-synuclein 5'UTR reporter, activators screen; activity score, % (tested at 7.5 µM), hits read low; hit rate 7.1% among 300,000; in the data active = activity score below about -60%
Numbers stand for hits; n = inactive.

SMILES | aSyn 5UTR act
CC(=O)Nc1ccc(OS(=O)(=O)c2ccc([N+](=O)[O-])cc2)cc1 | -115.0
COc1ccc(C2C(O)C(c3c[nH]c4ccccc34)=NN2C(=O)CCl)cc1 (stereo not given) | n
Cc1cc(-c2ccccc2)n(-c2ccccc2)n1 | -84
Cc1ccc2cc3cc(C(=O)N4CCCCC4C)oc3nc2c1 (stereo not given) | -200
COCC1CCN(C(=O)c2cc(COc3cc(C)c(Cl)c(C)c3)on2)C1 (stereo not given) | -91
COc1ccc(NC(=O)Cn2nnc(-c3ccccc3NC(=O)c3cccs3)n2)cc1 | -169
COc1ccc(-c2csc(NC(=S)NC(=O)/C=C/c3ccco3)n2)cc1OC | n
O=C(c1ccc([N+](=O)[O-])o1)N1CCc2ccccc2C1 | -103
COc1cccc(/C=N/Nc2ncccc2[N+](=O)[O-])c1OC | n
CC(C)c1ccc(NC(=O)C(=O)C2C(=O)Nc3ccccc32)cc1 (stereo not given) | -101
N/C(=N\c1nc2ccccc2o1)NC(=O)c1ccc(Cl)cc1 | -86.9
O=C(NC1=NCCS1)c1ccc(Cl)c(Cl)c1 | -101
O=C(NCc1cccs1)c1cc2c(s1)-c1ccccc1OC2 | -89.8
Cc1cccc(-n2ncc3c(N(CCO)CCO)ncnc32)c1 | -106
Fc1ccc(CNc2ncnc3c2cnn3-c2ccccc2)cc1 | -71
COc1ccc(OC)c2sc(N3CCCCC3)nc12 | -62
Cc1ccc(N2NC(C)(c3cccs3)NC2=S)cc1 (stereo not given) | -151
O=C(NC(=S)NCC1CCCO1)c1ccc(Cl)cc1 (stereo not given) | -106
CC1Oc2ccccc2N(CC(=O)Nc2ccc3c(c2)OCCO3)C1=O (stereo not given) | -77
Clc1ccccc1-c1csc(Nc2cccnc2)n1 | -71
Cc1nc(N)sc1-c1csc(Nc2ccccc2)n1 | -129.7
Cn1c(CN2CCCC2)nc2cc(NC(=O)c3ccc(Cl)cc3)ccc21 | -62.8
CNc1oc(-c2ccccc2)nc1C#N | -62
COc1cccc(C(=O)Nc2ccc3[nH]ncc3c2)c1 | -75.8
CC(C)(C)c1ccc(C(O)CCCN2CCC(C(O)(c3ccccc3)c3ccccc3)CC2)cc1 (stereo not given) | n
SMILES | aSyn 5UTR act
O=C(CCCc1ccccc1)c1ccccc1 | -105
C=CCN1C(=O)/C(=C/c2ccc(N(C)C)cc2)S/C1=N\c1nnc(CC)s1 | -65
O=c1c(/C=C(\O)c2ccc(F)cc2)nc2ccccc2n1-c1ccccc1 | -130
O=C(Nc1ccc(Cl)cc1)c1cccs1 | -146
O=S(=O)(c1ccc(Cl)cc1)N1CCN(Cc2ccc(O)c3ncccc23)CC1 | n
COc1ccc(-c2cc3ncc(-c4ccccc4)c(N)n3n2)cc1 | -96
C/C(=N\NC(=O)c1nc2ccccn2c1C)c1ccco1 | -135.1
COc1ccc2oc(C(=O)N3CCCc4ccccc43)c(C)c2c1 | -91
O=C(Nc1ccc(NC(=O)c2ccco2)c(Cl)c1)c1ccccc1 | -99
CCCn1cnc2cc(NC(=O)c3cccs3)ccc21 | -113
COc1ccc(-c2nnc(SCC(=O)N3CCCC3)o2)cc1 | -107.3
COCC1CCCN(C(=O)c2cc(COc3ccc(C(C)=O)cc3)on2)C1 (stereo not given) | -149.0
CC(=O)Nc1ccc(-c2cc3ccccc3o2)cc1 | -147.4
C#CCN1C(=O)S/C(=C\c2ccc(N3CCOCC3)cc2C)C1=O | -149.7
O=C(Nc1n[nH]c(=S)s1)c1ccc2ccccc2c1 | -115
O=C(CN(c1ccc(Cl)cc1)S(=O)(=O)c1ccc(Cl)c([N+](=O)[O-])c1)NCCc1ccccc1 | n
O=C(CSc1nc2ccccc2n1S(=O)(=O)c1ccccc1)N1CCCCC1 | -100
CCc1ccc2c(c1)C(=O)c1ccccc1C2=O | -199
COc1cc(/C=c2\sc3n(c2=O)CCCN=3)ccc1O | -102
C#CCOCCOCCOCCNc1nc(N2CCN(C(=O)CCCCCCCCCCNC(=O)Cn3cc(C[C@@H](C)O)nn3)CC2)nc(N2CCN(C(=O)CCCCCCCCCCNC(=O)[C@H](CCCN=C(N)N)n3cc(C[C@@H](C)CC)nn3)CC2)n1 | -85.4
CC(=O)NCCC1CCCCN1C(=O)c1cc(COc2cc(C)ccc2C)on1 (stereo not given) | -144
Oc1ccc(-c2csc(-c3ccccc3)n2)cc1O | -224
Cc1nc2ccc(-c3ccccc3)cc2o1 | -79
COCCNC(=O)C(c1ccncc1)N(C(=O)c1sc(C)nc1C)c1cccc(C)c1 (stereo not given) | -90
COc1cc(Cn2c(-c3nonc3N)nc3ccccc32)ccc1C | n
SMILES | aSyn 5UTR act
CCC1CCCCN1C(=O)CSc1nnc(-c2ccc(Cl)s2)o1 (stereo not given) | -62
O=C(CC1CCCCC1)Nc1nc2ccccc2s1 | -129.8
Cc1ccc(/C=N/Nc2ccc(C(=O)O)cc2)s1 | n
N#Cc1cc2cc3c(cc2nc1SCC(=O)N1CCOCC1)OCCO3 | n
CNc1cc(CSc2ccc(Cl)cc2)nc(C)n1 | -118
CN(C)c1ccc(/C=C/c2ccc3ccccc3n2)cc1 | n
O=c1c2ccccc2nc(-c2ccco2)n1Cc1ccccc1 | -214.1
O=C(c1ccccc1)c1cc([N+](=O)[O-])ccc1N1CCOCC1 | n
O=C(Nc1ccc([N+](=O)[O-])cc1)C(=O)Nc1cccc(C(=O)O)c1 | n
COC(=O)c1cnc(SCc2ccc(Cl)cc2)n1C | -70.1
O=C(COc1ccc2cc(Br)ccc2c1)N1CCCC1 | -62
C/C(=N\NC(=O)c1cc(C)[nH]n1)c1ccc(-c2ccccc2)cc1 | -78
Cc1cccn2c(=O)c3cc(C(=O)N4COCC4(C)C)sc3nc12 | -97.4
Cc1cc(C(=O)Nc2nc3ccc(S(C)(=O)=O)cc3s2)c(C)o1 | -108
CC1(C)CC(=O)C2=C(C1)Nc1ccccc1N=C2 | -163
COc1ccc(/C=C/C2=Nc3ccccc3NC(C)(C)C2)cc1OC | -78.0
O=C(CCCCl)Oc1ccc2cc(-c3ccc4ccccc4n3)c(=O)oc2c1 | -125
Nc1ccc(/C=C/C(=O)c2cccs2)cc1 | -134.9
Cn1c(CSc2nc3ccccc3s2)nc2ccccc21 | -139.6
Nc1nc2ccccc2n1/N=C/c1ccc2c(c1)OCO2 | -192
Fc1cccc(/C=N/N=C/c2cccc(F)c2)c1 | -62
Cc1cnc(NC(=O)c2ccco2)s1 | -94
COc1ccc(OCc2cc(C(=O)N3CCCCCCC3)no2)c(Cl)c1 | -69
COCCSc1nnc(NC(=O)C2CCCCC2)s1 | -63
CC1(C)Oc2cc3oc(-c4cc(O)cc(O)c4)cc3cc2CC1O (stereo not given) | n
SMILES | aSyn 5UTR act
Nc1nc2ccc(NC(=O)c3ccco3)cc2s1 | -116
COc1ccc(N=c2scc(-c3ccc(OC)cc3)n2CCO)cc1 | -66
CC(C)n1c(/C=C/[C@@H](O)C[C@@H](O)CC(=O)O)c(-c2ccc(F)cc2)c2ccccc21 | n
O=C(COC(=O)c1ccccc1[N+](=O)[O-])c1ccc2c(c1)OCO2 | -187
O=C(Nc1ccc(Cl)cn1)Nc1ccccc1F | -152.9
O=C(COC(=O)c1cccc([N+](=O)[O-])c1)c1ccc(OCc2ccccc2)cc1 | -75
O=C(/C=C/c1ccccc1)Nc1ccc(Br)cn1 | -125
O=C(Nc1ccc2c(c1)OCO2)N1CCN(c2ccc(F)cc2)CC1 | -122
